Assay results as given in PubChem BioAssay (Tox21).
Records with an inconclusive call do not appear. Calls of active or inactive are those of the source. Calls come from the whole dose curve. Numbered stars: 1 amine (or outer) side, 2 acyl side, 3 side chain; on linkers, the order of the positions; unused ones are H or OH. Bridge positions count the residues as written; N and C are the ends. Square brackets hold non-standard residues; d marks the D form. Peptide text beside a SMILES is read from it. I, II: the chains in the order shown. Actinocin(9to1) = Cc1c2oc3c(C)ccc(C(=O)[*:1])c3nc-2c(C(=O)[*:2])c(N)c1=O; NMeV = CN[C@H](C(=O)O)C(C)C; Sar = CNCC(=O)O

assay: G protein-coupled receptor (GPCR) small molecule agonists, calcium flux assay: HEK293 wild type cell line counter screen (AID 1920065); conditions: HEK293 WT calcium flux, fluorescence, agonist mode; series mostly up to 57.6 µM; activation: at the top concentration
Procedure, shortened: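 In this agonist-mode screen, ATP is the positive control and DMSO the vehicle. Cells grow 18 h before a 1 h dye incubation at 37 C; signal is taken at Ex/Em 480/540 over 3 min.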
% is set by controls: 0 for no effect and ±100 for the full control effect.

Compound	activation	Potency
Cc1cc(C)c(N=Nc2c(O)c(S(=O)(=O)O)cc3cc(S(=O)(=O)O)ccc23)cc1C	-0.909% [at 5.23 µM] (inactive)	–
CC(=O)Nc1c(I)cc(I)c(C(=O)O)c1I	-0.627% [at 26.5 µM] (inactive)	–
C=COCCOCCOCCOC=C	-0.25% (inactive)	–
O=C1OC(=O)c2ccc3c4c(ccc1c24)C(=O)OC3=O	-0.208% (inactive)	–
CC(=O)[O][Al][O]C(C)=O	-0.0417% (inactive)	–
COc1ccc2cc(C=O)ccc2c1	-0.2% [at 26.5 µM] (inactive)	–
Cc1occc1S	1.19% (inactive)	–
CCCN1CCCC[C@H]1C(=O)Nc1c(C)cccc1C	-0.0201% [at 26.5 µM] (inactive)	–
Cc1ccc(NC(=O)N(C)C)cc1NC(=O)N(C)C	-0.474% (inactive)	–
CCN(CC)CCN	1.8% [at 26.5 µM] (inactive)	–
O=[N+]([O-])c1ccccc1Nc1ccccc1	-2.03% (inactive)	–
NC(=O)c1ncn([C@@H]2O[C@H](CO)[C@@H](O)[C@H]2O)c1O	0.0115% [at 26.5 µM] (inactive)	–
O=C(O)[C@@H]1[C@H]2C[C@H]3c4[nH]c5ccccc5c4CCN3C[C@@H]2CC[C@@H]1O	4.68% [at 26.5 µM] (inactive)	–
CC1(C)C(C=C(Cl)Cl)C1C(=O)OCc1cccc(Oc2ccccc2)c1 (stereo not drawn)	–	inactive
CC[C@]1(O)C[C@@H]2CN(CCc3c([nH]c4ccccc34)[C@@](C(=O)OC)(c3cc4c(cc3OC)N(C)[C@H]3[C@@](O)(C(=O)OC)[C@H](OC(C)=O)[C@]5(CC)C=CCN6CC[C@]43[C@@H]65)C2)C1	–	inactive
O=C(O)c1ccccc1OP(=O)(O)O	-0.0883% [at 26.5 µM] (inactive)	–
CCCCN(CCO)CCO	-0.0872% (inactive)	–
COC(OC)C(C)c1ccccc1 (stereo not drawn)	1.27% (inactive)	–
Nc1cc(=O)[nH]c(N)n1	-0.0287% [at 26.5 µM] (inactive)	–
CCOC(OCC)OCC	-0.337% (inactive)	–

Compound	activation	Potency
C=CCOC(=O)CCCCCC	0.182% (inactive)	–
O=C(O)[C@@H](O)[C@H](O)[C@H](O)[C@@H](O)C(=O)O	0.326% [at 26.5 µM] (inactive)	–
CCCCCCCCCC(C)=O	0.414% (inactive)	–
OC/C=C/CO	0.715% (inactive)	–
CCCCCCCCCCCCC(=O)O	2.06% (inactive)	–
Cc1ccc(S(=O)(=O)NC(=O)NC2CCCC2)cc1	1.46% [at 26.5 µM] (inactive)	–
CCCC(=O)c1ccccc1	-1.19% (inactive)	–
NC(=O)c1cccc([N+](=O)[O-])c1	0.207% (inactive)	–
COc1c2ccoc2cc2oc(=O)ccc12	–	inactive
CC(C)c1cccc(C(C)C)c1N	0.183% (inactive)	–
CCCCCCCCC1CCC(=O)O1 (stereo not drawn)	-1.08% (inactive)	–
Cc1cccc(Cl)c1	-0.0176% (inactive)	–
CO[Si](C)(C)OC	0.137% (inactive)	–
COCc1ccc(COC)cc1	-0.932% (inactive)	–
c1c[nH]cn1	–	inactive
OC1(c2ccc(Cl)cc2)CCNCC1	-0.274% [at 26.5 µM] (inactive)	–
Cc1c2oc3c(C)ccc(C(=O)N[C@@H]4C(=O)N[C@H](C(C)C)C(=O)N5CCC[C@H]5C(=O)N(C)CC(=O)N(C)[C@@H](C(C)C)C(=O)O[C@@H]4C)c3nc-2c(C(=O)N[C@@H]2C(=O)N[C@H](C(C)C)C(=O)N3CCC[C@H]3C(=O)N(C)CC(=O)N(C)[C@@H](C(C)C)C(=O)O[C@@H]2C)c(N)c1=O (I: T[dV]P[Sar][NMeV] / II: T[dV]P[Sar][NMeV]; ester I:1-I:C, II:1-II:C; linker I:N-II:N via Actinocin(9to1))	–	inactive
C1CCCCC1	1.08% (inactive)	–
Cc1ccc(C(C)c2ccc(C)c(C)c2)cc1C	0.22% (inactive)	–

assay: p53 small molecule agonists, cell-based qHTS assay with human liver microsomes (AID 1963577); conditions: HCT-116 p53RE-bla with human liver microsomes, ratio, 16 h; series mostly up to 66 µM; activation: at the top concentration;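 note: p53 response element beta-lactamase reporter cells with liver microsomes plus NADPH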
Procedure, shortened: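 Cells carrying a p53-responsive bla reporter were rested 5 h (37 C, 5% CO2) before compound transfer. Human liver microsomes plus NADPH, 0.5 mg/mL final apiece, supplied metabolism during the 16 h 37 C exposure.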

Compound	activation	Potency
Cc1cc(C)c(N=Nc2c(O)c(S(=O)(=O)O)cc3cc(S(=O)(=O)O)ccc23)cc1C	-0.355% [at 5.99 µM] (inactive)	–
CC(=O)Nc1c(I)cc(I)c(C(=O)O)c1I	7.08% [at 30.3 µM] (inactive)	–
C=COCCOCCOCCOC=C	3.5% (inactive)	–
O=C1OC(=O)c2ccc3c4c(ccc1c24)C(=O)OC3=O	0.935% (inactive)	–
CC(=O)[O][Al][O]C(C)=O	1.2% (inactive)	–
COc1ccc2cc(C=O)ccc2c1	5.28% [at 30.3 µM] (inactive)	–
Cc1occc1S	-5.08% (inactive)	–
CCCN1CCCC[C@H]1C(=O)Nc1c(C)cccc1C	-2.34% [at 30.3 µM] (inactive)	–
Cc1ccc(NC(=O)N(C)C)cc1NC(=O)N(C)C	-9.07% (inactive)	–
CCN(CC)CCN	1.97% [at 30.3 µM] (inactive)	–
O=[N+]([O-])c1ccccc1Nc1ccccc1	-5.97% (inactive)	–
NC(=O)c1ncn([C@@H]2O[C@H](CO)[C@@H](O)[C@H]2O)c1O	-1.65% [at 30.3 µM] (inactive)	–
O=C(O)[C@@H]1[C@H]2C[C@H]3c4[nH]c5ccccc5c4CCN3C[C@@H]2CC[C@@H]1O	0.147% [at 30.3 µM] (inactive)	–
CC1(C)C(C=C(Cl)Cl)C1C(=O)OCc1cccc(Oc2ccccc2)c1 (stereo not drawn)	-1.36% (inactive)	–
CC[C@]1(O)C[C@@H]2CN(CCc3c([nH]c4ccccc34)[C@@](C(=O)OC)(c3cc4c(cc3OC)N(C)[C@H]3[C@@](O)(C(=O)OC)[C@H](OC(C)=O)[C@]5(CC)C=CCN6CC[C@]43[C@@H]65)C2)C1	–	inactive
O=C(O)c1ccccc1OP(=O)(O)O	-2.23% [at 30.3 µM] (inactive)	–
CCCCN(CCO)CCO	1.27% (inactive)	–
COC(OC)C(C)c1ccccc1 (stereo not drawn)	7.31% (inactive)	–
Nc1cc(=O)[nH]c(N)n1	0.749% [at 30.3 µM] (inactive)	–
CCOC(OCC)OCC	-1.99% (inactive)	–

Compound	activation	Potency
C=CCOC(=O)CCCCCC	-3.45% (inactive)	–
O=C(O)[C@@H](O)[C@H](O)[C@H](O)[C@@H](O)C(=O)O	-0.386% [at 30.3 µM] (inactive)	–
CCCCCCCCCC(C)=O	-3.99% (inactive)	–
OC/C=C/CO	11.8% (inactive)	–
CCCCCCCCCCCCC(=O)O	-1.49% (inactive)	–
Cc1ccc(S(=O)(=O)NC(=O)NC2CCCC2)cc1	1.03% [at 30.3 µM] (inactive)	–
CCCC(=O)c1ccccc1	0.387% (inactive)	–
NC(=O)c1cccc([N+](=O)[O-])c1	-2.9% (inactive)	–
COc1c2ccoc2cc2oc(=O)ccc12	–	inactive
CC(C)c1cccc(C(C)C)c1N	-2.59% (inactive)	–
CCCCCCCCC1CCC(=O)O1 (stereo not drawn)	2.48% (inactive)	–
Cc1cccc(Cl)c1	0.251% (inactive)	–
CO[Si](C)(C)OC	-1.28% (inactive)	–
COCc1ccc(COC)cc1	1.31% (inactive)	–
c1c[nH]cn1	–	inactive
OC1(c2ccc(Cl)cc2)CCNCC1	0.266% [at 30.3 µM] (inactive)	–
Cc1c2oc3c(C)ccc(C(=O)N[C@@H]4C(=O)N[C@H](C(C)C)C(=O)N5CCC[C@H]5C(=O)N(C)CC(=O)N(C)[C@@H](C(C)C)C(=O)O[C@@H]4C)c3nc-2c(C(=O)N[C@@H]2C(=O)N[C@H](C(C)C)C(=O)N3CCC[C@H]3C(=O)N(C)CC(=O)N(C)[C@@H](C(C)C)C(=O)O[C@@H]2C)c(N)c1=O (I: T[dV]P[Sar][NMeV] / II: T[dV]P[Sar][NMeV]; ester I:1-I:C, II:1-II:C; linker I:N-II:N via Actinocin(9to1))	–	inactive
C1CCCCC1	-0.279% (inactive)	–
Cc1ccc(C(C)c2ccc(C)c(C)c2)cc1C	-2.27% (inactive)	–
